From the supplement of paper PMC10732440
± gives the standard deviation of the averaged measurements.

System: Caenorhabditis elegans N2 infected with Nematocida parisii ERTm1
Test: progeny production relative to DMSO uninfected control; higher = more progeny despite microsporidia infection (inhibition of infection with low host toxicity)
Details: infection time 6 days
In short: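 Progeny production is reported as a percentage of spore-free vehicle wells and averaged across replicates. It was measured after bleach-synchronised wild-type C. elegans L1 larvae (100 per well) spent 6 days shaking at 21°C in K-medium with E. coli OP50, 15,000 N. parisii spores/μL and compound at 100 μM or 40 μM in 1% DMSO. Counting used Rose Bengal staining, flatbed scanning and WorMachine, and each compound and dose was tested three times.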

| Compound | progeny production (40 µM) [%] | progeny production (100 µM) [%] |
| --- | --- | --- |
| Cc1c(F)cccc1NC(=O)Nc1ccc(Cl)c(S(=O)(=O)[C@H]2CCCNC2)c1O | 8.9 ± 1.8 | 13 ± 5.7 |
| O=C(Nc1nnc(-c2ccc(Cl)cc2)o1)c1nc2ccccc2s1 | 8.93 ± 4.2 | 6.47 ± 3.5 |
| COc1ccc2cc3[n+](cc2c1OCCN(CCn1cncn1)Cc1ccc(F)cc1F)CCc1cc2c(cc1-3)OCO2 | 5.91 ± 1.2 | 17.3 ± 14 |
| O=C(CC1Sc2ncnn2C1=O)Nc1ccc(Br)cc1 (configuration not stated) | 6.82 ± 1.8 | 21.6 ± 10 |
| C(=C\c1nc2ccccc2[nH]1)/c1ccc2c(c1)OCO2 | 7.35 ± 5.9 | 16.6 ± 18 |
| CCCc1ccc(-c2cc3cn([C@H]4C[C@H](O)[C@@H](CO)O4)c(=O)nc3o2)cc1 | 3.62 ± 2.5 | 11 ± 5.5 |
| COc1cc(NS(=O)(=O)c2ccc(C)cc2)c2ncccc2c1 | 5.38 ± 2.2 | 10.3 ± 3.9 |
| CCCCC(CC)CNC(=N)NC(=N)NCCCCCCNC(=N)NC(=N)NCC(CC)CCCC (configuration not stated) | 5.25 ± 0.29 | 24.3 ± 32 |
| Oc1ccc2[nH]c(-c3ccccc3)nc2c1 | 5.32 ± 3.2 | 11.5 ± 2.5 |
| O=C(O)CCNC(=O)c1ccccc1 | 13 ± 12 | 16.4 ± 8.7 |
| COc1ccc(SCC(=O)N2c3ccccc3Sc3ccccc32)cc1 | 5.84 ± 2.3 | 14.1 ± 5.9 |
| Cc1[nH]c2ccccc2c1CCNCc1ccc(/C=C/C(=O)NO)cc1 | 6.83 ± 2.5 | 9.79 ± 7.8 |
| NCc1ccc(S(N)(=O)=O)cc1 | 5.64 ± 3.5 | 7.3 ± 1.6 |
| CC[C@@]1(O)C(=O)OCc2c1cc1n(c2=O)Cc2cc3c([N+](=O)[O-])cccc3nc2-1 | 5.77 ± 1.9 | 8.29 ± 3.3 |
| O=C(NC(=O)N1CCCc2ccccc21)c1ccc(Cl)cc1Cl | 3.48 ± 1.1 | 19.2 ± 21 |
| CCC(CC)[C@H](NC(C)=O)[C@@H]1[C@H](O)[C@@H](C(=O)O)C[C@H]1NC(=N)N | 6.29 ± 2.5 | 7.52 ± 7.1 |
| OCCC#Cc1nc(-c2ccc(F)cc2)c(-c2ccncc2)n1CCCc1ccccc1 | 5.08 ± 0.6 | 16.6 ± 12 |
| Nc1nc(-c2ccccc2)nc2[nH]nc(Nc3ccc(C(F)(F)F)cc3)c12 | 7.69 ± 2.2 | 29.5 ± 27 |
| Cc1ncc([N+](=O)[O-])n1CC(C)O (configuration not stated) | 7.4 ± 3.9 | 7.52 ± 8.6 |
| CN(C/C=C/C#CC(C)(C)C)Cc1cccc2ccccc12 | 5.74 ± 2.2 | 17.7 ± 11 |
| CC(=O)Oc1ccccc1C(=O)Nc1ncc([N+](=O)[O-])s1 | 3.11 ± 1.7 | 10.8 ± 5.3 |

| Compound | progeny production (40 µM) [%] | progeny production (100 µM) [%] |
| --- | --- | --- |
| O=C(NCc1ccc(F)cc1)c1c(O)c2ncccc2[nH]c1=O | 5.38 ± 2.2 | 16 ± 8.6 |
| COc1nc2ccc(Br)cc2cc1[C@@H](c1ccccc1)[C@@](O)(CCN(C)C)c1cccc2ccccc12 | 7.24 ± 3.5 | 14.3 ± 4.9 |
| O=C1[C@H](CC[C@H](O)c2ccc(F)cc2)[C@@H](c2ccc(O)cc2)N1c1ccc(F)cc1 | 6.94 ± 2.7 | 21 ± 14 |
| O=C1NC(=O)C(Br)=C1Br | 12.2 ± 12 | 30.7 ± 9.8 |
| CC(=O)N1c2ccccc2NC2=C(C(=O)CC(C)(C)C2)C1c1ccc(OCc2ccccc2)cc1 (configuration not stated) | 4.92 ± 0.34 | 9.82 ± 5.5 |
| CO[C@@]1(NC(=O)Cc2cccs2)C(=O)N2C(C(=O)O)=C(COC(N)=O)CS[C@@H]21 | 8.96 ± 2.4 | 7.7 ± 7.8 |
| OC(Cn1cncn1)(Cn1cncn1)c1ccc(F)cc1F | 3.82 ± 1.7 | 22 ± 18 |
| NC(=O)c1ccc(I)c([N+](=O)[O-])c1 | 1.54 ± 0.63 | 10 ± 2.6 |
| O=C(Cn1cnc2ccccc2c1=O)Nc1ccccc1 | 5.46 ± 4.2 | 8.2 ± 5.5 |
| Cc1ccc(C)c(OCCCCCCN2C[C@H](O)[C@@H](O)[C@H](O)[C@H]2CO)c1 | 3.54 ± 0.93 | 14.1 ± 11 |
| Nc1ccc(-c2nc3cc(C(F)(F)F)ccc3n2C23CC4CC(CC(C4)C2)C3)cc1 | 5.81 ± 2.1 | 17 ± 6 |
| Cc1cc(C)n(O)c(=O)c1 | 1.95 ± 0.44 | 14.8 ± 8.8 |
| CC(C)(C)c1cc(CCC(=O)N2CCC2)cc(C(C)(C)C)c1O | 5.76 ± 2.7 | 14.4 ± 8.6 |
| C[C@H](NC(CC(=O)c1ccccc1C(F)(F)F)C(=O)O)c1ccccc1 (some centres not stated) | 8 ± 6.4 | 5.89 ± 3.9 |
| Nc1cnn(C2OC(CO)C(O)C2O)c(=O)n1 (configuration not stated) | 3.5 ± 1.1 | 13.1 ± 5.4 |
| CCCCc1ccc(-c2nc(C)c(C(=O)OC)s2)cc1 | 4.25 ± 0.74 | 12.2 ± 3.7 |
| O=C(O)C(Cc1c[nH]c2ccccc12)N1C(=O)c2ccccc2C1=O (configuration not stated) | 6.93 ± 1.2 | 9.79 ± 1.2 |
| N=C(N)NCCCCC(=O)Nc1cc(C(F)(F)F)cc(NC(=O)c2cc(C(=O)Nc3cc(C(F)(F)F)cc(NC(=O)CCCCNC(=N)N)c3O[C@@H]3CCNC3)ncn2)c1O[C@@H]1CCNC1 | 7.1 ± 7.2 | 3.98 ± 2.8 |
| c1cnc(NCc2ccc(CNc3ncccn3)cc2)nc1 | 3.1 ± 0.72 | 9.59 ± 5.8 |
| CC(C)=CCC/C(C)=C/CNCCNC1C2CC3CC(C2)CC1C3 (configuration not stated) | 6.62 ± 1.2 | 30 ± 23 |
